The source of these data is the supplement of paper PMC7156485.
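Further: TDF denotes transformed human dermal fibroblasts of mesenchymal origin.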

For the assay, the system named is HCC1569. Briefly: cell number relative to DMSO (% of DMSO); higher = more cells (less growth inhibition / toxicity). Conditions: concentration: 10 µM; 24 h. In a few lines: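 Cells were seeded at 800 per well in 384-well plates with RPMI containing 10% FBS; both HCC1569 and TDF lines were used. Compounds were added at 10 µM for 24 h at 37 °C, in triplicate, before fixation in 3.7% formaldehyde and staining with a rabbit anti-H1.0 antibody, an AlexaFluor 647 secondary and DAPI. H1.0 nuclear intensity or cell number is reported as percent of the plate control using the median of replicates, and HCC1569 values were smoothed for positional effects.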
`CC(C)NCC(O)COc1ccc(CC(N)=O)cc1` (stereo not drawn) [S(-)-Atenolol] registered a cell number of 101. For the compound `Cc1ccc(-c2nn(C(C)(C)C)c3ncnc(N)c23)cc1`, the cell number turned out to be 69.8. For `O=c1[nH]c2cc([N+](=O)[O-])c([N+](=O)[O-])cc2[nH]c1=O`, the cell number is 105.

`OCC1OC(n2cnc3c(NC4CCCCC4)ncnc32)C(O)C1O` (stereo not drawn) [N6-Cyclohexyladenosine] gave a cell number of 100.

In the case of `CN(C)CCC(CSc1ccccc1)Nc1ccc(S(=O)(=O)NC(=O)c2ccc(N3CCN(Cc4ccccc4-c4ccc(Cl)cc4)CC3)cc2)cc1[N+](=O)[O-]` (stereo not drawn), the cell number is 30.5. With `CCC1C(=O)OCC1Cc1cncn1C.Cl` (single isomer, unassigned; (+)) [(+)-Pilocarpine hydrochloride], the cell number amounted to 97.7. In turn, `CCCCC1(C2CCCC2)Cc2cc(OCC(=O)O)c(Cl)c(Cl)c2C1=O` (stereo not drawn) [R(+)-Butylindazone] showed a cell number of 98.8. Regarding `CSc1nc2ccc3nc(NC(=O)C(c4ccccc4)c4ccccc4)sc3c2s1`, the cell number was found to be 103. For `COc1ccc2c(c1OC)C(=O)OC2C1c2c(cc3c(c2OC)OCO3)CCN1C` (racemic), the cell number was determined as 98.6. Consider `Brc1c(NC2=NCCN2)ccc2nccnc12`, for which the cell number amounted to 103.

In the case of `CCCCCC(O)C=CC1C(O)CC(O)C1CC=CCCCC(=O)O` (racemic), the cell number amounted to 106. As to `COc1cc(C(O)C(=O)O)ccc1O` (stereo not drawn) [hydroxy(4-hydroxy-3-methoxyphenyl)acetic acid], the cell number was 99.7. The compound `CC(C)CNCc1ccc(-c2ccccc2S(=O)(=O)N2CCCC2)cc1.Cl` came in with a cell number of 96.
